From PubChem BioAssay AID1159580 (chemical genetic matrix, 2015)
The whole screen tested about 5,500 compounds, of which about 2,000 (36%) were called active. Inconclusive results (about 18%) are left out. No stated cut-off is given here; in the data, active means normalized growth mostly below about 0.91 (no sharp cut-off); inconclusive means no clear call, values can overlap the other calls; inactive means mostly above about 0.92. Some of the results follow.

Experiment: chemical genetic growth profiling, strain panel (AID 1159580);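 further: tested at 20 µM; growth read once vehicle control cultures reached saturation at 30 °C; 1 = growth at the plate median or of vehicle wells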
Conditions: growth OD

Measured: normalized growth

C[C@@H]1CC2C3C[C@H](F)C4=CC(=O)C=C[C@]4(C)[C@@]3(F)[C@@H](O)C[C@]2(C)[C@@]1(O)C(=O)COC(=O)C(C)(C)C (some centres not stated)
inactive: S. cerevisiae deletion strains, locus YJR075W, strain HOC1, stronger effect = lower value 0.997 | S. cerevisiae deletion strains, locus YKL009W, strain mrt4, stronger effect = lower value 0.982 | S. cerevisiae deletion strains, locus YKL068W, stronger effect = lower value 1.01 | S. cerevisiae deletion strains, locus YKL085W, strain MDH1 (second series), stronger effect = lower value 1 | S. cerevisiae deletion strains, locus YKL085W, strain MDH1, stronger effect = lower value 1 | S. cerevisiae deletion strains, locus YKL160W, strain elf1, stronger effect = lower value 0.978 | S. cerevisiae deletion strains, locus YKL190W, strain CNB1, stronger effect = lower value 0.997 | S. cerevisiae deletion strains, locus YKR001C, strain vps1, stronger effect = lower value 0.988 | S. cerevisiae deletion strains, locus YKR026C, strain gcn3, stronger effect = lower value 0.997 | S. cerevisiae deletion strains, locus YKR091W, strain srl3, stronger effect = lower value 0.996 | S. cerevisiae deletion strains, locus YLL001W, strain dnm1, stronger effect = lower value 0.987 | S. cerevisiae deletion strains, locus YLL026W, stronger effect = lower value 0.984 | S. cerevisiae deletion strains, locus YLL041C, strain sdh2, stronger effect = lower value 1.01 | S. cerevisiae deletion strains, locus YLR027C, strain aat2, stronger effect = lower value 0.987 | S. cerevisiae deletion strains, locus YLR039C, strain RIC1, stronger effect = lower value 1.02 | S. cerevisiae deletion strains, locus YLR058C, strain SHM2, stronger effect = lower value 1.01 | S. cerevisiae deletion strains, locus YLR102C, strain apc9, stronger effect = lower value 1.01 | S. cerevisiae deletion strains, locus YLR113W, strain HOG1, stronger effect = lower value 0.969 | S. cerevisiae deletion strains, locus YLR221C, strain rsa3, stronger effect = lower value 0.99 | S. cerevisiae deletion strains, locus YLR258W, strain gsy2, stronger effect = lower value 0.995 | S. cerevisiae deletion strains, locus YLR262C, strain YPT6 (second series), stronger effect = lower value 0.98 | S. cerevisiae deletion strains, locus YLR262C, strain YPT6, stronger effect = lower value 0.977 | S. cerevisiae deletion strains, locus YLR268W, strain sec22, stronger effect = lower value 0.984 | S. cerevisiae deletion strains, locus YLR320W, strain mms22, stronger effect = lower value 0.975 | S. cerevisiae deletion strains, locus YLR330W, strain CHS5, stronger effect = lower value 1.01 | S. cerevisiae deletion strains, locus YLR342W, strain FKS1 (second series), stronger effect = lower value 1.03 | S. cerevisiae deletion strains, locus YLR342W, strain FKS1, stronger effect = lower value 0.978 | S. cerevisiae deletion strains, locus YLR357W, strain rsc2, stronger effect = lower value 0.979 | S. cerevisiae deletion strains, locus YLR370C, strain arc18, stronger effect = lower value 0.987 | S. cerevisiae deletion strains, locus YLR371W, strain rom2, stronger effect = lower value 1.01 | S. cerevisiae deletion strains, locus YLR384C, strain iki3, stronger effect = lower value 0.987 | S. cerevisiae deletion strains, locus YLR418C, strain cdc73, stronger effect = lower value 1.03 | S. cerevisiae deletion strains, locus YML016C, strain PPZ1, stronger effect = lower value 1 | S. cerevisiae deletion strains, locus YML032C, strain rad52, stronger effect = lower value 1 | S. cerevisiae deletion strains, locus YML120C, strain ndi1, stronger effect = lower value 0.999 | S. cerevisiae deletion strains, locus YML124C, strain tub3, stronger effect = lower value 1 | S. cerevisiae deletion strains, locus YMR058W, strain fet3, stronger effect = lower value 1.01 | S. cerevisiae deletion strains, locus YMR078C, strain ctf18, stronger effect = lower value 1.01 | S. cerevisiae deletion strains, locus YMR125W, strain sto1, stronger effect = lower value 1.01 | S. cerevisiae deletion strains, locus YMR129W, stronger effect = lower value 0.988 | S. cerevisiae deletion strains, locus YMR205C, strain PFK2, stronger effect = lower value 0.977 | S. cerevisiae deletion strains, locus YMR223W, strain ubp8, stronger effect = lower value 1.04 | S. cerevisiae deletion strains, locus YMR231W, strain pep5, stronger effect = lower value 0.998 | S. cerevisiae deletion strains, locus YMR263W, strain SAP30, stronger effect = lower value 1.01 | S. cerevisiae deletion strains, locus YMR307W, strain GAS1, stronger effect = lower value 0.95 | S. cerevisiae deletion strains, locus YNL067W, strain RPL9B, stronger effect = lower value 0.998 | S. cerevisiae deletion strains, locus YNL071W, strain lat1, stronger effect = lower value 1 | S. cerevisiae deletion strains, locus YNL183C, strain NPR1, stronger effect = lower value 0.962 | S. cerevisiae deletion strains, locus YNL209W, strain ssb2, stronger effect = lower value 0.996 | S. cerevisiae deletion strains, locus YNL233W, strain BNI4, stronger effect = lower value 1.01 | S. cerevisiae deletion strains, locus YNL248C, strain rpa49, stronger effect = lower value 1.01 | S. cerevisiae deletion strains, locus YNL250W, strain rad50, stronger effect = lower value 1.02 | S. cerevisiae deletion strains, locus YNL271C, strain bni1, stronger effect = lower value 1.01 | S. cerevisiae deletion strains, locus YNL298W, strain CLA4, stronger effect = lower value 0.998 | S. cerevisiae deletion strains, locus YNL307C, strain MCK1, stronger effect = lower value 1.02 | S. cerevisiae deletion strains, locus YNL322C, strain KRE1 (second series), stronger effect = lower value 1 | S. cerevisiae deletion strains, locus YNR049C, strain mso1, stronger effect = lower value 0.998 | S. cerevisiae deletion strains, locus YNR052C, strain pop2, stronger effect = lower value 0.998 | S. cerevisiae deletion strains, locus YOL012C, strain htz1 1.17 | S. cerevisiae deletion strains, locus YOL147C, strain pex11, stronger effect = lower value 1.01 | S. cerevisiae deletion strains, locus YOR001W, strain rrp6, stronger effect = lower value 0.98 | S. cerevisiae deletion strains, locus YOR061W, strain CKA2, stronger effect = lower value 1 | S. cerevisiae deletion strains, locus YOR069W, strain VPS5, stronger effect = lower value 1.01 | S. cerevisiae deletion strains, locus YOR070C, strain gyp1, stronger effect = lower value 0.999 | S. cerevisiae deletion strains, locus YOR080W, strain dia2, stronger effect = lower value 0.979 | S. cerevisiae deletion strains, locus YOR083W, strain WHI5, stronger effect = lower value 0.982 | S. cerevisiae deletion strains, locus YOR106W, strain vam3, stronger effect = lower value 0.987 | S. cerevisiae deletion strains, locus YOR136W, strain idh2, stronger effect = lower value 1.01 | S. cerevisiae deletion strains, locus YOR144C, strain elg1, stronger effect = lower value 1 | S. cerevisiae deletion strains, locus YOR184W, strain ser1, stronger effect = lower value 1.04 | S. cerevisiae deletion strains, locus YOR231W, strain MKK1, stronger effect = lower value 0.976 | S. cerevisiae deletion strains, locus YOR265W, strain rbl2, stronger effect = lower value 0.99 | S. cerevisiae deletion strains, locus YOR270C, strain vph1, stronger effect = lower value 1.01 | S. cerevisiae deletion strains, locus YOR290C, strain snf2, stronger effect = lower value 0.997 | S. cerevisiae deletion strains, locus YOR316C, strain cot1, stronger effect = lower value 1.01 | S. cerevisiae deletion strains, locus YPL051W, strain arl3, stronger effect = lower value 0.978 | S. cerevisiae deletion strains, locus YPL055C, strain LGE1, stronger effect = lower value 0.999 | S. cerevisiae deletion strains, locus YPL078C, strain atp4, stronger effect = lower value 0.974 | S. cerevisiae deletion strains, locus YPL106C, strain sse1, stronger effect = lower value 0.946 | S. cerevisiae deletion strains, locus YPL240C, strain hsp82, stronger effect = lower value 1 | S. cerevisiae deletion strains, locus YPL256C, strain CLN2, stronger effect = lower value 0.992 | S. cerevisiae deletion strains, locus YPR119W, strain clb2, stronger effect = lower value 1.01 | S. cerevisiae deletion strains, locus YPR141C, strain kar3, stronger effect = lower value 1 | S. cerevisiae deletion strains, locus YPR163C, strain tif3, stronger effect = lower value 1 | S. cerevisiae deletion strains, locus YPR167C, strain met16, stronger effect = lower value 1.01 | S. cerevisiae deletion strains, strain wtn01, stronger effect = lower value 1 | S. cerevisiae strains, strain wild type, stronger effect = lower value 0.995
